Test results: PubChem BioAssay (NCI)
“And” between values parts separate entries of the source, which are not always exact repeats. Equal values may be shown once. Compounds without any hit were thinned out: in the full panel of roughly 83,000, 20% have a hit.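 Single-dose data. Exposure time 48 hours. Values below 10 considered active.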 The source made the active and inactive calls.

These compounds were tested on HL-60(TB) leukemia (assay: NCI-60 one-dose screen, 48 h (100 = growth as untreated, 0 = no growth, -100 = all killed)). Details: 10 µM unless noted.
`Cc1nn(-c2ccccc2)c2ncn(CC(=O)N/N=C/c3ccccc3O)c(=O)c12` was tested, and the growth was 6.2% (active).
In the case of `O=C(c1ccccc1)C(c1c[nH]c2ccccc12)c1c[nH]c2ccccc12`, the growth was 53.8% (inactive).
For `Cn1cc(-c2cc3nc(-c4c[nH]c5ccccc45)cc(N)n3n2)c2ccccc21`, the growth was -41.2% (active).
`N#C/C(=C/c1ccc(Cl)cc1)c1nnc(NC(=O)c2ccc(-n3c(=O)[nH]c4ccccc4c3=O)cc2)s1` was tested, and the growth was 98.2% (inactive).
In the case of `CC12CC[C@@H]3[C@]4(C)COC(c5c(F)cccc5F)O[C@@H]4CC[C@@]3(C)[C@@H]1CC(C1=CCOC1=O)O2` (some centres undefined), the growth was 60.3% (inactive).
With `N#Cc1cc(-c2ccc3ncnc(N4CCc5cc(F)c(Cl)cc54)c3c2)cnc1N` the growth was 36.1% (inactive).
`COc1ccc(C2(SCCNCc3cc(N(C)C)ccn3)c3ccccc3C=Cc3ccccc32)cc1` was tested, and the growth was -21.8% (active).
For `COc1ccc2cc([C@H](C)C(=O)NCc3ccccc3)ccc2c1`, the growth was 5.91% (active).
With `COC(=O)/C=C/c1cccc2c1C(=O)NC(C)(c1cc3ccccc3oc1=O)N2` (centres undefined) the growth was 40% (inactive).
With `S=C(Nc1ccc(OCc2nc3ccccc3[nH]2)cc1)NC1CCCCC1` the growth was 103% (inactive).
In the case of `COc1cc(/C=N/NC(=O)c2ccc(OCc3nc4ccc(Cl)cc4[nH]3)cc2)cc(OC)c1OC`, the growth was 28.2% (inactive).
In the case of `COCOc1ccc2c(=O)c(C)c(C(=O)N[C@@H](Cc3ccccc3)C(O)C(=O)NCCc3ccc(OC)cc3)oc2c1` (some centres undefined), the growth was 102% (inactive).
With `O=C(CSc1nc2ccccc2c(=O)[nH]1)NCCN1CCCCC1` the growth was 94.4% (inactive).
With `CN1C(=O)/C(=C\C(=O)c2cc3ccccc3oc2=O)c2ccccc21` the growth was 79.3% (inactive).
For `CN1C(=O)N(C)C2SC(N/N=C/c3ccccc3F)=NC21` (centres undefined), the growth was 1.5% (active).
In the case of `CCN(CC)c1ccc(/C=N/Nc2nc(-c3ccc(Br)cc3)cs2)c(O)c1`, the growth was 35.6% (inactive).
In the case of `Cc1[nH]nc2ccc3nc(-c4cn[nH]c4C(F)(F)F)c4c(c3c12)CCCC4`, the growth was -0.0725% (active).
`C=C[C@@]12CN3CC[C@]1(O)[C@@](C(=O)OC)(CO2)c1[nH]c2ccccc2c1C3` was tested, and the growth was 20.5% (inactive).
With `COc1cc(/C=C/C(=O)c2ccc(S(=O)(=O)NCCNc3nc(Nc4ccc(F)cc4)nc(N(C)C)n3)cc2)cc(OC)c1OC` the growth was -4.97% (active).
`CC1(c2ccccc2)NC(=O)N(CC(=O)Nc2ccc(C(=O)/C=C/c3ccc(Br)cc3)cc2)C1=O` (centres undefined) was tested, and the growth was 20.8% (inactive).
`CC1(C)CC(=O)C2=C(C1)OC(N)=C(c1nc3ccccc3[nH]1)C2c1ccc(Cl)cc1` (centres undefined) was tested, and the growth was 22% (inactive) and 106% (inactive).
For `O=C(/C=C/Nc1ccc(F)cc1F)c1ccc2c(c1)Nc1ccccc1S2`, the growth was 26.9% (inactive).
With `N#Cc1ccc(-c2nn(-c3ccc(C(=O)O)cc3)cc2CNc2cc(Cl)cc(C(F)(F)F)c2)cc1` the growth was 7.71% (active).
With `C=C1CCC2C3(C)COC(c4cccs4)OC3CCC2(C)C1CC(Sc1ccccc1)C1=CCOC1=O` (centres undefined) the growth was 19.4% (inactive).
In the case of `OCc1[nH]nc2cc(Nc3ncc4ccc(Br)c(OC5CCC(O)CC5)c4n3)ccc12` (centres undefined), the growth was -40.1% (active).
For `CC(=O)Nc1ccc(-c2cn(-c3cccc(C(=O)Nc4cc(C(F)(F)F)cc(C(F)(F)F)c4)c3)nn2)cn1`, the growth was -60.5% (active).
In the case of `CCOP(=O)(OCC)O[C@H]1CCC(=O)[C@@H]2[C@H]1[C@H]1C[C@@H]3[C@@]4(C)CCCC(C)(C(=O)OC)[C@@H]4CC[C@@]23C=C1C(C)C` (some centres undefined), the growth was 36.4% (inactive).
`NCCCCn1c(SCCc2c[nH]c3ccccc23)nnc1-c1ccc2ccccc2n1` was tested, and the growth was -64.6% (active).
With `Brc1ccc(-c2n(Cc3ccc4ccccc4c3)c(-c3ccccc3)c(-c3ccccc3)[n+]2Cc2ccc3ccccc3c2)cc1` the growth was -5.57% (active).
For `O=C(N/N=C/c1occc1Br)c1[nH]c2ccc(Br)cc2c1-c1ccccc1`, the growth was -34.2% (active).
`COc1cccc(O)c1/C=C1\SCc2cc3c(OC)cccc3[o+]c21` was tested, and the growth was 100% (inactive).
`O=C(Nc1ccccc1)N1CCN(c2cc(-c3cn(-c4ccccc4)nc3-c3cccc(O)c3)ccn2)CC1` was tested, and the growth was 23.3% (inactive).
With `COc1cc2c3c(n(CCCNC(C)C)c(=O)c2cc1OC)-c1nc2c(cc1C3=O)OCO2` the growth was 71.6% (inactive).
For `Cc1cc(=O)oc2cc(OCCCCOc3ccc(/C=C/C(=O)Nc4ccccc4[N+](=O)[O-])cc3)ccc12`, the growth was 101% (inactive).
